Bioassay records from PubChem BioAssay.
APOBEC3A inh: APOBEC3A ssDNA deaminase inhibitors, primary screen, selectivity assay for APOBEC3G inhibitor project, biochemical, FAM/TAMRA oligo cleavage fluorescence | inhibition, % at 20 µM | DNA dC->dU-editing enzyme APOBEC-3A (Homo sapiens), P31941 | 330,000 compounds, 0.41% hits | recombinant A3A, FAM/TAMRA ssDNA deamination fluorescence;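 active = at least 40% inhibition at 20 µM here, with at most 30% in a related deaminase screen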
Target sequence (P31941 whole entry, looked up): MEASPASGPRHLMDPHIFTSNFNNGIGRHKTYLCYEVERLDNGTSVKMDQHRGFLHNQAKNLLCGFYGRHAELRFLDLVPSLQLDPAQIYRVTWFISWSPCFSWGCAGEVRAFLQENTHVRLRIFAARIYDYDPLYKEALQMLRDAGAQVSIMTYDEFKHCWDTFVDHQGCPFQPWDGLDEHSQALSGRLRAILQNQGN
Wnt act: Wnt/beta-catenin pathway activators, primary screen, cell-based, plate reader, single point | Wnt/beta-catenin reporter cell assay, activator | activation, % at 9.35 µM | 300,000 compounds, 1.2% hits | AID 743398, 2014; in the data active = activation above about 30%, passing the limit was not always enough; inconclusive = no clear call, values can overlap the other calls
PHOSPHO1 block: PubChem AID 1565. recombinant PHOSPHO1, absorbance phosphatase assay. inhibition, % at 13.3 µM. 290,000 compounds, 1.1% hits; in the data active = inhibition above about 60%
Target sequence (Q8TCT1 whole entry, looked up): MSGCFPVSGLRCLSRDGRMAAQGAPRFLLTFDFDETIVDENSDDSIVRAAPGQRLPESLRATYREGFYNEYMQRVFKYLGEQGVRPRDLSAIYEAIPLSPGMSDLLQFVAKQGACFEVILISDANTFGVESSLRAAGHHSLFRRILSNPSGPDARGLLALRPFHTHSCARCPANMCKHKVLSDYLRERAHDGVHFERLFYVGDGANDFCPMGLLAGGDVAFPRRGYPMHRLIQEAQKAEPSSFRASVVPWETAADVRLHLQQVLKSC
esBAF inh: Bmi1 luciferase reporter increase in mESCs, primary screen, esBAF inhibitor project, mouse ES cells, Bmi1 luciferase knock-in, single point; 350,000 compounds, 2% hits; reporter increase, % at 12.5 µM; 24 h; 100% = twice the neutral-well signal; in the data active = activation above about 40%; inconclusive = no clear call, values can overlap the other calls;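 note: a rise in the Bmi1 reporter signal indicates esBAF inhibition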
MITF act: activators of MITF-driven TRPM1 promoter reporter, primary screen, cell-based, SK-MEL-5, luciferase, single point; 300,000 compounds, 0.75% hits; AID 588334, 2011; SK-MEL-5 TRPM1-promoter luciferase, 24 h; % of positive control, neutral wells = 0; activation, % at 12.5 µM;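 active = mean activation of at least 80% with every replicate also reaching 80%; inconclusive = mean reaches 80% but some replicate falls short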
A3G deaminase: APOBEC3G DNA deaminase inhibitors, primary screen, biochemical, fluorescence, single-stranded DNA substrate, uHTS. recombinant A3G, ssDNA deamination FAM/TAMRA fluorescence. 330,000 compounds, 0.28% hits. AID 493012, 2011. inhibition, % at 20 µM;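 active = inhibition of at least 40% at 20 µM, with no more than 30% in the related APOBEC3A deaminase screen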
A number is an active result; – = inactive; ? = inconclusive; · = no result shown. This is a sample that favours compounds with a hit; in the whole collection about 3.6% have one here.

SMILES | APOBEC3A inh | Wnt act | PHOSPHO1 block | esBAF inh | MITF act | A3G deaminase
CO[C@H]1CN(C)C(=O)c2cc(NC(=O)Nc3cccc(F)c3)ccc2OC[C@H](C)N(C(=O)Nc2c(C)noc2C)C[C@@H]1C | · | · | · | – | · | ·
C[C@@H](NC(=O)C[C@@H]1CC[C@H](NC(=O)C2CC2)[C@@H](CO)O1)c1ccccc1 | · | · | · | – | · | ·
CC(Sc1nncn1C)C(=O)Nc1ccc(N2CCCCC2)cc1 (stereo unspecified) | – | 34 | · | – | – | –
Cc1ccc(C)c(Nc2nc3nonc3nc2N2CCOCC2)c1 | – | – | 61.1 | – | – | –
CCN(CC)C(=O)COc1ccc(-c2ccccc2)cc1 | – | · | – | 50.1 | – | –
COCC(=O)Nc1ccc2c(c1)[C@H]1C[C@H](CC(=O)NCc3ccccc3)O[C@H](CO)[C@H]1O2 | · | · | · | – | · | ·
COc1ccc(CNC(=O)C[C@H]2C[C@@H]3c4cc(NC(=O)CN(C)C)ccc4O[C@@H]3[C@H](CO)O2)cc1 | · | · | · | – | · | ·
O=C(/C=C/c1ccccc1)c1ccc2c(c1)OCCCCO2 | – | – | – | · | 91.3 | –
CCOc1ccccc1NC(=O)c1ccc2c(=O)n3c(nc2c1)CCCCC3 | – | – | 75 | – | – | –
O=C1C(=Cc2ccc(Br)o2)C(=O)c2ccccc21 | · | · | – | 64 | – | ·
COc1ccccc1NS(=O)(=O)c1cc(NC(=O)c2cccs2)ccc1N1CCCCC1 | – | – | – | · | – | –
CCN1CCN(S(=O)(=O)c2ccc(Cl)c(C(=O)Nc3ccc(OC(F)F)cc3)c2)CC1 | – | – | – | – | – | –
COc1ccc(Nc2nnc(SCc3cc([N+](=O)[O-])cc4c3OCOC4)s2)cc1 | – | · | 78 | · | – | –
CCOC(=O)Cc1csc(NC(=O)c2cnc3sc(C)cn3c2=O)n1 | – | – | – | 47.3 | – | –
CN(C[C@@H]1[C@H](c2ccccc2)[C@H](CO)N1C(=O)C1CC1)C(=O)c1ccccn1 | · | · | · | – | · | ·
CC(C)(C)C(=O)O/N=C(\N)COc1cccc(Cl)c1 | – | – | – | 81.1 | – | –
Clc1ccc(N=C2SCC3CCCCN23)cc1 (stereo unspecified) | – | – | – | 53 | 97 | –
O=c1nc2sc3ccccc3n2c(=O)n1-c1cccc(Cl)c1 | – | · | – | 76.2 | · | –
C[C@H](O)C#Cc1cnc2c(c1)C(=O)N([C@H](C)CO)C[C@@H](C)[C@@H](CN(C)C(=O)CC1CC1)O2 | · | · | · | – | · | ·
CCCC(=O)Nc1cccc(NC(=O)c2ccc3c(c2)OCCO3)c1 | – | – | – | 43 | – | –
O=C(/C=C/Nc1ccccc1F)c1ccc(Br)cc1 | · | 46 | – | · | – | ·
Cc1cc(C)n(-c2ccc(C(=O)OCc3ccccc3)cc2)n1 | – | – | – | · | – | –
C[C@H](CO)N1C[C@H](C)[C@H](CN(C)C(=O)C2CC2)Oc2ncc(C#Cc3cccc(F)c3)cc2C1=O | · | · | · | – | · | ·
C[C@H]1CN([C@@H](C)CO)C(=O)c2cc(/C=C/c3ccccc3)cnc2O[C@H]1CN(C)C(=O)NC1CCCCC1 | · | · | · | – | · | ·
Clc1ccc(/C=N/Nc2nnc(Cl)c3ccccc23)cc1 | – | – | – | 90 | – | –
SMILES | APOBEC3A inh | Wnt act | PHOSPHO1 block | esBAF inh | MITF act | A3G deaminase
COc1ccc(S(=O)(=O)Nc2cccc3c2O[C@H](CN(C)S(=O)(=O)c2ccc(C)cc2)[C@H](C)CN([C@@H](C)CO)C3=O)cc1 | · | · | · | – | · | ·
O=C(C[C@@H]1CC[C@H]2[C@@H](COC[C@H](O)CN2Cc2cccc(C(F)(F)F)c2)O1)NCCc1ccncc1 | · | · | · | – | · | ·
Cc1cc(C(=O)CSc2nnc(-c3ccccc3)n2Cc2ccc3c(c2)OCO3)c(C)n1C | – | · | 94.8 | – | – | –
CC(C)c1cn(CC[C@@H]2CC[C@@H](NC(=O)C3CCCC3)[C@@H](CO)O2)nn1 | · | · | · | – | · | ·
N/C(=N\OC(=O)c1ccc2ccccc2c1)c1ccccc1Cl | – | 46.6 | – | 65.4 | ? | –
CC(C)NC(=O)Nc1ccc2c(c1)C(=O)N([C@H](C)CO)C[C@H](C)[C@@H](CN(C)C(=O)C1CCCCC1)OCCCC[C@H](C)O2 | · | · | · | – | · | ·
CO[C@@H]1CC[C@H]2CCOc3ccc(C#N)cc3C(=O)N(C)C[C@@H](C)C(=O)N(C)C[C@H]1O2 | · | · | · | – | · | ·
CC1(C)CC(=O)C(N=Nc2ccc(OC(F)F)cc2)=C(O)C1 | – | – | – | · | – | –
CCSCCOC(=O)C1=C(C)NC2=C(C(=O)CCC2)C1c1coc2ccccc2c1=O (stereo unspecified) | – | · | 63 | – | – | –
CN1C(=O)c2cc(NC(=O)C3CCOCC3)ccc2OC[C@H]2O[C@@H](CC(=O)O)CC[C@@H]21 | · | · | · | – | · | ·
Cc1ccc(-c2nc(Nc3ccccc3)n[nH]2)cc1 | – | 45 | – | · | – | –
COc1ccc(C2Nc3ccccc3C(=O)N2c2ccc(C)cc2)cc1Cn1nc(C)c([N+](=O)[O-])c1C (stereo unspecified) | – | – | – | 86 | 90 | –
COc1ccc(S(=O)(=O)N(C)C[C@@H]2Oc3ccc(NC(=O)Nc4ccc5c(c4)OCO5)cc3C(=O)N([C@H](C)CO)C[C@H]2C)cc1 | · | · | · | – | · | ·
O=C(Nc1ncccc1O)c1ccc2c(c1)OCCO2 | – | 99.3 | · | – | – | –
COC(=O)C1CCN(C(=O)c2sc3nc(-c4ccc(F)cc4)cn3c2C)CC1 | – | · | – | – | · | –
COc1ccc(S(=O)(=O)Nc2ccc3c(c2)C(=O)N([C@H](C)CO)C[C@H](C)[C@@H](CN(C)CC2CC2)OCCCC[C@H](C)O3)cc1 | · | · | · | – | · | ·
Cc1nc2cc(-c3cccc(F)c3)nn2c(N2CCN(C(=O)c3ccco3)CC2)c1C | – | · | – | 43 | – | –
CC1=NN(c2ccc(Br)cc2)C(=O)/C1=C/c1ccc(-c2ccccc2C(=O)O)o1 | – | – | – | – | · | –
CCC(=O)n1nc(-c2ccc(Cl)cc2)nc1SC | – | 40 | – | 71 | – | –
Cc1ccc(S(=O)(=O)Nc2ccc3c(c2)CC(=O)N([C@H](C)CO)C[C@@H](C)[C@H](CN(C)S(=O)(=O)c2ccc(C)cc2)O3)cc1 | · | · | · | – | · | ·
O=C(Nc1ccc(NC(=O)C2CCCCC2)nc1)c1cccs1 | – | 55 | – | · | – | –
CCOc1ccc(C(=O)Nc2ccc3c(c2)OCCO3)cc1OC | – | – | – | 67 | – | –
O=C(Nc1ccc(Cl)cn1)c1ccc2nccnc2c1 | – | 37 | – | · | 126 | –
COCC1CCCN(C(=O)c2cc(COc3ccc(C(C)=O)cc3)on2)C1 (stereo unspecified) | – | 36 | – | 70 | – | –
O=C(CCN1C(=O)C2CCCCC2C1=O)Nc1nc2c(F)cc(F)cc2s1 (stereo unspecified) | – | 41.3 | · | ? | 89.7 | –
CO[C@@H]1CN(C)C(=O)c2cc(NS(=O)(=O)c3ccc(C)cc3)ccc2OC[C@@H](C)N(C)C[C@@H]1C | · | · | · | – | · | ·
